From publication PMC5540273 (PLoS ONE, 2017)

Assays:
Settings in all cases: concentration: 1 μM,replicates: in singlicate; n = 1
[1] = system: T1, RSK4(Kin.Dom.1-N-terminal)
T1 construct: gene RPS6KA6

[2] = system: T2, RSK4(Kin.Dom.2-C-terminal)
T2 construct: gene RPS6KA6

S6K1 = system: S6K1
SBK1 = system: SBK1
SGK2 = system: SGK2
SGK3 = system: SGK3
SGK = system: SGK
SIK2 = system: SIK2
SIK = system: SIK
SLK = system: SLK
SNARK = system: T3, SNARK
T3 construct: gene NUAK2

SNRK = system: SNRK
SRC = system: SRC
SRMS = system: SRMS
SRPK1 = system: SRPK1
SRPK2 = system: SRPK2
SRPK3 = system: SRPK3
STK16 = system: STK16
STK33 = system: STK33
STK35 = system: STK35
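Also: KINOMEscan kinase panel screen.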

| SMILES | %Inh [1] | %Inh [2] | %Inh (S6K1) | %Inh (SBK1) | %Inh (SGK2) | %Inh (SGK3) | %Inh (SGK) | %Inh (SIK2) | %Inh (SIK) | %Inh (SLK) | %Inh (SNARK) | %Inh (SNRK) | %Inh (SRC) | %Inh (SRMS) | %Inh (SRPK1) | %Inh (SRPK2) | %Inh (SRPK3) | %Inh (STK16) | %Inh (STK33) | %Inh (STK35) |
| --- | --- | --- | --- | --- | --- | --- | --- | --- | --- | --- | --- | --- | --- | --- | --- | --- | --- | --- | --- | --- |
| CN(c1ccccc1CNc1nc(Nc2ccc3c(c2)CC(=O)N3)ncc1C(F)(F)F)S(C)(=O)=O | 67% | 2% | 22% | 3% | 0% | 32% | 18% | 40% | 16% | 94.8% | 93.4% | 0% | 70% | 0% | 46% | 0% | 39% | 99.9% | 68% | 0% |
| Cc1ccc2c(-c3ccnc(Nc4ccc(C(F)(F)F)cc4)n3)cnn2n1 [GW819776] | 23% | 0% | 29% | 8% | 0% | 0% | 9% | 2% | 0% | 21% | 0% | 0% | 0% | 28% | 14% | 0% | 26% | 48% | 52% | 0% |
| Cl.c1ccc(Oc2ccc(Nc3ccnc4cc(-c5ccc(CN6CCNCC6)o5)ccc34)cc2)nc1 [GW567142] | 0% | 22% | 0% | 0% | 0% | 0% | 22% | 65% | 97.4% | 19% | 14% | 0% | 34% | 89% | 0% | 7% | 0% | 0% | 24% | 57% |
| Cc1ccn2nc(-c3ccc(F)cc3)c(-c3ccncc3)c2c1.Cl [GW457859] | 0% | 85% | 1% | 10% | 0% | 5% | 22% | 0% | 0% | 2% | 7% | 52% | 0% | 0% | 13% | 68% | 0% | 1% | 0% | 0% |
| O=C(NCC1CC1)c1ccc(-c2cc(C(=O)NC3CC3)ccc2F)cc1 [GW810445] | 0% | 0% | 0% | 4% | 0% | 0% | 7% | 0% | 2% | 0% | 0% | 0% | 9% | 2% | 0% | 0% | 0% | 4% | 0% | 0% |
| CCn1c(-c2nonc2N)nc2cncc(CNC3CCNCC3)c21.Cl [SB-747651] | 10% | 25% | 60% | 25% | 7% | 43% | 0% | 0% | 0% | 9% | 13% | 0% | 0% | 0% | 23% | 0% | 0% | 15% | 0% | 0% |
| CN1CCN(CCNc2nc3cc(Oc4ccc(NC(=O)Nc5cc(C(F)(F)F)ccc5F)cc4)ccc3[nH]2)CC1.Cl.Cl [GW768504] | 0% | 0% | 0% | 0% | 0% | 0% | 0% | 0% | 0% | 7% | 0% | 0% | 0% | 18% | 9% | 0% | 10% | 0% | 0% | 0% |
| COc1cc(Nc2nccc(N3CCC(NC(=O)c4cccc(C#N)c4)C3)n2)cc(OC)c1OC (stereo not drawn) [GSK1379751] | 0% | 9% | 0% | 22% | 2% | 0% | 3% | 0% | 0% | 1% | 3% | 0% | 22% | 0% | 49% | 24% | 0% | 64% | 0% | 0% |
| COc1cc2c(Nc3ccc(NC(=O)c4ccccc4)cc3)ncnc2cc1OCCCN1CCOCC1 [GSK301329] | 0% | 0% | 24% | 14% | 2% | 1% | 0% | 4% | 2% | 58% | 7% | 0% | 20% | 19% | 0% | 0% | 2% | 12% | 41% | 4% |
| Cc1cccc2c(-c3ccncc3)c(-c3ccc(F)cc3)nn12.Cl [GW461487] | 21% | 83% | 5% | 8% | 8% | 13% | 0% | 0% | 0% | 15% | 17% | 0% | 0% | 0% | 0% | 0% | 100% | 4% | 0% | 0% |
| C[C@@H](Oc1cc(-n2cnc3cc(-c4cnn(C)c4)ccc32)sc1C(N)=O)c1ccccc1Cl [GSK580432] | 37% | 7% | 0% | 13% | 5% | 0% | 0% | 74% | 65% | 99.7% | 98.4% | 0% | 84% | 0% | 98.2% | 42% | 85% | 51% | 0% | 3% |
| CSc1nccc(-c2c(-c3ccc(F)cc3)ncn2CCCN2CCOCC2)n1.Cl [SB-217146] | 18% | 21% | 17% | 6% | 0% | 13% | 10% | 0% | 0% | 0% | 0% | 1% | 10% | 35% | 0% | 0% | 0% | 0% | 0% | 0% |
| CS(=O)(=O)c1cccc(CNc2nc(Nc3ccc4c(c3)[C@@H]3C[C@@H]4CNC3=O)ncc2C(F)(F)F)c1 | 73% | 5% | 0% | 81% | 0% | 25% | 43% | 47% | 45% | 98.2% | 97.6% | 0% | 0% | 0% | 91.6% | 0% | 49% | 97.3% | 0% | 0% |
| Nc1nccc(-c2ccc3c(N)n[nH]c3c2)n1 [GSK1034945] | 59% | 24% | 1% | 25% | 4% | 24% | 0% | 0% | 0% | 25% | 35% | 0% | 0% | 0% | 67% | 0% | 55% | 29% | 0% | 0% |
| CC(C(=O)NC1CCN(c2ccnc(Nc3ccc(F)cc3)n2)C1)c1ccc(Cl)cc1 (stereo not drawn) [GSK1379713] | 0% | 0% | 0% | 7% | 0% | 0% | 0% | 0% | 0% | 17% | 0% | 0% | 0% | 0% | 20% | 0% | 18% | 0% | 5% | 0% |
| Cn1ccc2ncnc(Oc3ccc(NC(=O)Nc4cnn(C(C)(C)C)c4)c(Cl)c3)c21 | 22% | 0% | 1% | 0% | 12% | 2% | 10% | 10% | 14% | 79% | 10% | 0% | 82% | 0% | 74% | 11% | 0% | 16% | 7% | 0% |
| CCN1CCN(CCCC(=O)Nc2n[nH]c3nc(-c4ccc(O)cc4)c(Br)cc23)CC1 [SB-731579] | 20% | 0% | 0% | 10% | 0% | 0% | 0% | 0% | 0% | 78% | 0% | 0% | 0% | 0% | 0% | 0% | 13% | 2% | 0% | 0% |
| FC(F)(F)c1cc(Br)cc(Nc2nccc(-c3cnn4ncccc34)n2)c1 [GW810578] | 13% | 0% | 4% | 0% | 0% | 17% | 2% | 0% | 14% | 13% | 47% | 0% | 39% | 6% | 9% | 0% | 0% | 42% | 12% | 9% |
| COC(=O)Nc1nc2cc(Oc3ccc(NC(=O)Nc4cc(C(F)(F)F)ccc4Cl)cc3)ccc2[nH]1.Cl [GW697465] | 0% | 25% | 23% | 1% | 0% | 0% | 2% | 0% | 0% | 63% | 0% | 0% | 1% | 0% | 41% | 32% | 3% | 0% | 57% | 0% |
| CN(c1cccc(CNc2nc(Nc3ccc4c(c3)CC(=O)N4)ncc2C(F)(F)F)c1)S(C)(=O)=O | 77% | 54% | 42% | 48% | 0% | 2% | 31% | 56% | 25% | 33% | 76% | 0% | 4% | 0% | 73% | 0% | 31% | 90.2% | 0% | 8% |
| O=C(NOCC1CC1)c1cc(Br)c(F)c(F)c1Nc1ccc(I)cc1Cl | 0% | 21% | 19% | 0% | 0% | 0% | 0% | 21% | 0% | 3% | 0% | 0% | 2% | 0% | 0% | 0% | 0% | 20% | 0% | 0% |
